Measured values reported in PubChem BioAssay (NCATS).
Records with an inconclusive call do not appear. Calls of active or inactive are those of the source. Calls come from the whole dose curve; as a rule, active = well fitted curve in the direction sought with a large enough effect; inconclusive = small, poorly fitted or top-dose-only effect, or another doubt; inactive = no such curve, though single readings can be large; an effect the other way counts as inactive or inconclusive.

Key:
NIH3T3 = experiment: qHTS assay to identify novel small-molecules to repurpose for Merkel cell carcinoma treatment (AID 1296009); settings: MCC and control cell lines, CellTiter-Glo viability, 72 h; at 44.8 µM (top of the series) unless noted; note: nearly all actives have a fitted effect of over 60% in size
Method in brief: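 Viability readout: ATP luminescence (CellTiter-Glo) after 72 hr drug exposure at 37 degree celsius. Dose-response format was 8 points for NPC and 11 points for MIPE; data normalized to in-plate controls.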

C33A = experiment: Primary qHTS to identify gynecologic anti-cancer compounds using libraries of approved drugs and bioactive compounds (AID 1345084); settings: Gynecologic cancer cell panel viability, ATPlite luminescence, 48 h; series mostly up to 57.5 µM; note: % is set by controls: 0 for no effect and ±100 for the full control effect; nearly all actives have a fitted effect of over 55% in size
Method in brief: (§1)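 Five-concentration response, 48 h; readout is ATP-driven luciferase luminescence.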

CAOV3 = experiment: as above; settings: Gynecologic cancer cell panel viability, ATPlite luminescence, 48 h; series mostly up to 57.5 µM
Method in brief: as §1

CASKI = experiment: as above; settings: Gynecologic cancer cell panel viability, ATPlite luminescence, 48 h; series mostly up to 57.5 µM
Method in brief: as §1

Es-2 = experiment: as above; settings: Gynecologic cancer cell panel viability, ATPlite luminescence, 48 h; series mostly up to 57.5 µM
Method in brief: as §1

HeLa = experiment: as above; settings: Gynecologic cancer cell panel viability, ATPlite luminescence, 48 h; series mostly up to 57.5 µM
Method in brief: as §1

Hek293T = experiment: as above; settings: Gynecologic cancer cell panel viability, ATPlite luminescence, 48 h, control line for the selectivity index; series mostly up to 57.5 µM
Method in brief: as §1

JEG-3 = experiment: as above; settings: Gynecologic cancer cell panel viability, ATPlite luminescence, 48 h; series mostly up to 57.5 µM
Method in brief: as §1

OV90 = experiment: as above; settings: Gynecologic cancer cell panel viability, ATPlite luminescence, 48 h; series mostly up to 57.5 µM
Method in brief: as §1

PA-1 = experiment: as above; settings: Gynecologic cancer cell panel viability, ATPlite luminescence, 48 h; series mostly up to 57.5 µM
Method in brief: as §1

SKOV3 = experiment: as above; settings: Gynecologic cancer cell panel viability, ATPlite luminescence, 48 h; series mostly up to 57.5 µM
Method in brief: as §1

Tov-21-G = experiment: as above; settings: Gynecologic cancer cell panel viability, ATPlite luminescence, 48 h; series mostly up to 57.5 µM
Method in brief: as §1

Tov112D = experiment: as above; settings: Gynecologic cancer cell panel viability, ATPlite luminescence, 48 h; series mostly up to 57.5 µM
Method in brief: as §1

Cc1cc(-n2c(=O)[nH]c(=O)n(C)c2=O)ccc1Oc1ccc(SC(F)(F)F)cc1
inactive: outcome (NIH3T3) | Potency (C33A) | Potency (CAOV3) | outcome (CASKI) | Potency (Es-2) | Potency (HeLa) | Potency (Hek293T) | Potency (JEG-3) | Potency (OV90) | Potency (PA-1) | Potency (SKOV3) | Potency (Tov-21-G) | Potency (Tov112D)

CC(C)=CCC(O)[C@](C)(O)C1[C@H](O)C[C@@]2(C)C3CC=C4C(C[C@H](O)[C@@H](O[C@@H]5O[C@H](CO)[C@@H](O)[C@H](O)[C@H]5O)C4(C)C)[C@]3(C)C(=O)C[C@]12C (some centres undefined)
inactive: outcome (NIH3T3) inactive [at 17.4 µM] | Potency (C33A) | Potency (CAOV3) | outcome (CASKI) | Potency (Es-2) | Potency (HeLa) | Potency (Hek293T) | Potency (JEG-3) | Potency (OV90) | Potency (PA-1) | Potency (SKOV3) | Potency (Tov-21-G) | Potency (Tov112D)

CC1=C(CC/C(C)=C/C(=O)O)[C@@]2(C)CCCC(C)(C)C2CC1=O (some centres undefined)
inactive: outcome (NIH3T3) | Potency (C33A) | Potency (CAOV3) | outcome (CASKI) | Potency (Es-2) | Potency (HeLa) | Potency (Hek293T) | Potency (JEG-3) | Potency (OV90) | Potency (PA-1) | Potency (SKOV3) | Potency (Tov-21-G) | Potency (Tov112D)

CC(C)=CC1C[C@](C)(O)[C@@H]2[C@H]3CCC4[C@@]5(C)CC[C@H](O[C@@H]6OC[C@H](O)[C@H](O[C@@H]7O[C@H](CO[C@@H]8O[C@H](CO)[C@@H](O)[C@H](O)[C@H]8O)[C@@H](O)[C@H](O)[C@H]7O)[C@H]6O[C@@H]6O[C@@H](C)[C@H](O)[C@@H](O)[C@H]6O)C(C)(C)[C@@H]5CC[C@@]4(C)[C@@]34CO[C@@]2(C4)O1 (some centres undefined)
inactive: outcome (NIH3T3) inactive [at 9.27 µM] | activity change, negative = cytotoxicity (C33A) 25.2% [at 11.6 µM] | activity change, negative = cytotoxicity (CAOV3) 4.48% [at 11.6 µM] | activity change, negative = cytotoxicity (CASKI) 12.3% [at 11.6 µM] | activity change, negative = cytotoxicity (Es-2) 11.4% [at 11.6 µM] | activity change, negative = cytotoxicity (HeLa) 6.98% [at 11.6 µM] | activity change, negative = cytotoxicity (Hek293T) -1.62% [at 11.6 µM] | activity change, negative = cytotoxicity (JEG-3) 8.28% [at 11.6 µM] | activity change, negative = cytotoxicity (OV90) 5% [at 11.6 µM] | activity change, negative = cytotoxicity (PA-1) 0.967% [at 11.6 µM] | activity change, negative = cytotoxicity (SKOV3) 2.44% [at 11.6 µM] | activity change, negative = cytotoxicity (Tov-21-G) 9.39% [at 11.6 µM] | activity change, negative = cytotoxicity (Tov112D) 6.5% [at 11.6 µM]

CC(C/C=C/C(C)(C)O)C1CCC(C)(O)C(O)C1 (centres undefined)
inactive: outcome (NIH3T3) | Potency (C33A) | Potency (CAOV3) | outcome (CASKI) | Potency (Es-2) | Potency (HeLa) | Potency (Hek293T) | Potency (JEG-3) | Potency (OV90) | Potency (PA-1) | Potency (SKOV3) | Potency (Tov-21-G) | Potency (Tov112D)

CCC1=C(C)C(=O)C(C)CC12C(=O)CCC2C(=O)O (centres undefined)
inactive: outcome (NIH3T3) | Potency (C33A) | Potency (CAOV3) | outcome (CASKI) | Potency (Es-2) | Potency (HeLa) | Potency (Hek293T) | Potency (JEG-3) | Potency (OV90) | Potency (PA-1) | Potency (SKOV3) | Potency (Tov-21-G) | Potency (Tov112D)

COc1cc2c(c(OC)c1O)C(c1ccc(O)cc1)C1C(=O)OC3C(COC(=O)C1=C2)OC(CO)(OC1OC(COC(=O)/C=C/c2ccc(OC4OC(C)C(O)C(O)C4O)cc2)C(O)C(O)C1O)C3O (centres undefined)
inactive: outcome (NIH3T3) inactive [at 9.27 µM] | activity change, negative = cytotoxicity (C33A) 12% [at 11.6 µM] | activity change, negative = cytotoxicity (CAOV3) -2.13% [at 11.6 µM] | activity change, negative = cytotoxicity (CASKI) 3.12% [at 11.6 µM] | activity change, negative = cytotoxicity (Es-2) 0.658% [at 11.6 µM] | activity change, negative = cytotoxicity (HeLa) -0.142% [at 11.6 µM] | activity change, negative = cytotoxicity (Hek293T) 7.04% [at 11.6 µM] | activity change, negative = cytotoxicity (JEG-3) 8.95% [at 11.6 µM] | activity change, negative = cytotoxicity (OV90) 10.3% [at 11.6 µM] | activity change, negative = cytotoxicity (PA-1) -0.775% [at 11.6 µM] | activity change, negative = cytotoxicity (SKOV3) 25.2% [at 11.6 µM] | activity change, negative = cytotoxicity (Tov-21-G) -2.98% [at 11.6 µM] | activity change, negative = cytotoxicity (Tov112D) -3.14% [at 11.6 µM]

C/C(=C\CC/C(C)=C/CC[C@]1(C)CCc2cc(O)cc(C)c2O1)CC/C=C(\C)C(=O)O
inactive: outcome (NIH3T3) inactive [at 17.4 µM] | Potency (C33A) | Potency (CAOV3) | outcome (CASKI) | Potency (Es-2) | Potency (HeLa) | Potency (Hek293T) | Potency (JEG-3) | Potency (OV90) | Potency (PA-1) | Potency (SKOV3) | Potency (Tov-21-G) | Potency (Tov112D)

CC12CC(O)C(O)C=C1c1cc(O)cc(O)c1C(=O)O2 (centres undefined)
inactive: outcome (NIH3T3) | Potency (C33A) | Potency (CAOV3) | outcome (CASKI) | Potency (Es-2) | Potency (HeLa) | Potency (Hek293T) | Potency (JEG-3) | Potency (OV90) | Potency (PA-1) | Potency (SKOV3) | Potency (Tov-21-G) | Potency (Tov112D)

COC(=O)C[C@@H]1C(C(=O)O)=CO[C@@H](O[C@@H]2O[C@H](CO)[C@@H](O)[C@H](O)[C@H]2O)/C1=C\COC(=O)/C=C/c1ccc(O)c(OC)c1
inactive: outcome (NIH3T3) inactive [at 17.4 µM] | Potency (C33A) | Potency (CAOV3) | outcome (CASKI) | Potency (Es-2) | Potency (HeLa) | Potency (Hek293T) | Potency (JEG-3) | Potency (OV90) | Potency (PA-1) | Potency (SKOV3) | Potency (Tov-21-G) | Potency (Tov112D)

C/C=C/C=C/C(=O)OC1CC/C=C/C(O)C(O)C(CCC)OC1=O (centres undefined)
inactive: outcome (NIH3T3) | Potency (C33A) | Potency (CAOV3) | outcome (CASKI) | Potency (Es-2) | Potency (HeLa) | Potency (Hek293T) | Potency (JEG-3) | Potency (OV90) | Potency (PA-1) | Potency (SKOV3) | Potency (Tov-21-G) | Potency (Tov112D)

COc1ccc(CC(=O)NCc2ccccc2-c2ccccc2C(=O)NCCc2cccnc2)cc1
inactive: outcome (NIH3T3) | Potency (C33A) | Potency (CAOV3) | outcome (CASKI) | Potency (Es-2) | Potency (HeLa) | Potency (Hek293T) | Potency (JEG-3) | Potency (OV90) | Potency (PA-1) | Potency (SKOV3) | Potency (Tov-21-G) | Potency (Tov112D)

COc1c(O)cc2c(c1O)C(=O)O[C@H](C)[C@H]2O
inactive: outcome (NIH3T3) | Potency (C33A) | Potency (CAOV3) | outcome (CASKI) | Potency (Es-2) | Potency (HeLa) | Potency (Hek293T) | Potency (JEG-3) | Potency (OV90) | Potency (PA-1) | Potency (SKOV3) | Potency (Tov-21-G) | Potency (Tov112D)
